Screening results (PubChem)
A selection: hits, their analogues and other compounds. The true share with any hit is near 3.5%.
Bim-Mcl-1: inhibitors of Bim peptide binding to Mcl-1, primary screen, biochemical, bead-based flow cytometry, multiplex. 190,000 tested, 0.1% active. Bim peptide-Mcl-1 binding. inhibition, % at 10 µM. Induced myeloid leukemia cell differentiation protein Mcl-1 (Homo sapiens), Q07820. AID 1009, 2008; in the data active = inhibition above about 40%;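 also: 0% = no compound tracer wells and 100% = peptide blocker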
eIF4E 4G PPI: eIF4E–eIF4G protein interaction inhibitors, primary screen, biochemical, uHTS, TR-FRET, eIF4GI fragment. 220,000 tested, 0.37% active. AID 782, 2007. inhibition, % at 21.7 µM. TR-FRET eIF4E-eIF4GI(517-606) binding, 2 h. Eukaryotic translation initiation factor 4E (Mus musculus) + Eukaryotic translation …;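 active = inhibition above about 30%, limit read from the data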;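 also: 0% = full FRET control wells and 100% = background wells lacking eIF4GI fragment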
Hck Nef HTS: inhibitors of Nef-activated human Hck kinase, primary screen, biochemical, Z-Lyte FRET, 384-well, Hck-YEEI. Tyrosine-protein kinase HCK (Homo sapiens), P08631. Recombinant Hck-YEEI plus Nef, Z-Lyte FRET kinase assay. inhibition, % at 20 µM. 220,000 tested, 0.68% active;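 active = Hck-Nef kinase inhibition above about 50%, limit read from the data; inactive = inhibition below that limit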;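 also: 0% = DMSO with Hck plus Nef and 100% = Hck alone without Nef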
Target sequence (P08631 whole entry, looked up): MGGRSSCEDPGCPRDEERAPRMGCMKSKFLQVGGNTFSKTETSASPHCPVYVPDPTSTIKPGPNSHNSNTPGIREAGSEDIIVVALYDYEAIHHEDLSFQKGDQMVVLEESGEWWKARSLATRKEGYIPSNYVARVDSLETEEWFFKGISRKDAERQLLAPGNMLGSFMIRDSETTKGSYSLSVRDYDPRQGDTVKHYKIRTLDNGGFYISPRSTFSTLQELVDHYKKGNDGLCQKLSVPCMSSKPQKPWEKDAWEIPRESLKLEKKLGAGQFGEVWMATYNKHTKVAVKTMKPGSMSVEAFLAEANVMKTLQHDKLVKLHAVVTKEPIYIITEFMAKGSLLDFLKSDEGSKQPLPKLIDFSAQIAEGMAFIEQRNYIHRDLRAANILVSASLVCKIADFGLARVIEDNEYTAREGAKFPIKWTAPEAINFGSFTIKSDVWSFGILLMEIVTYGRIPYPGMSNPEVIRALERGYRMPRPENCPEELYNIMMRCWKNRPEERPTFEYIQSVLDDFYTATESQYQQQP
14-3-3 Bad inh: inhibitors of 14-3-3 zeta/Bad binding, primary screen, biochemical, TR-FRET, bovine 14-3-3 zeta | TR-FRET 14-3-3zeta/Dy647-pBad peptide displacement, 1 h | 14-3-3 protein zeta/delta (Bos taurus), P63103 | 220,000 tested, 0.71% active | inhibition, % at 21.7 µM | AID 781, 2007;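 active = inhibition above about 70%, limit read from the data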;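 also: 0% = full 14-3-3 plus peptide FRET controls and 100% = background without 14-3-3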
Mcl1-Noxa inh: Mcl-1/Noxa binding inhibitors, primary screen, biochemical, TR-FRET, 1536-well; inhibition, % at 21.7 µM; 220,000 tested, 1.5% active; TR-FRET Mcl-1/Noxa peptide binding, 2 h; Induced myeloid leukemia cell differentiation protein Mcl-1 (Homo sapiens), Q07820;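 active = compounds that cut the protein-peptide binding signal by more than 50% relative to plate controls in a single-dose test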;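 also: His-tagged Mcl-1 with rhodamine Noxa BH3 peptide and terbium anti-His antibody; 0% = Mcl-1 plus Noxa peptide wells and 100% = peptide-only wells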
Mcl1-Bid inh: Mcl-1/Bid binding inhibitors, primary screen, biochemical, TR-FRET, 1536-well; TR-FRET Mcl-1/Bid-Dy647 peptide binding; inhibition, % at 21.7 µM; 220,000 tested, 0.97% active;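 active = compounds that cut the binding signal by more than half at the single screening dose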;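 also: His-tagged Mcl-1 with europium anti-His antibody binding Bid BH3 peptide; 0% = Mcl-1 plus peptide wells and 100% = peptide-only wells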
Hck-Nef confirm: retest of Hck:Nef kinase inhibitor hits, confirmation, biochemical, Z-Lyte FRET, 384-well, p-Tyr peptide counterscreen; shares compounds with Hck Nef HTS; Recombinant Hck-YEEI:Nef, Z-Lyte FRET kinase assay; calls only at 10 µM; 1,300 tested, 28% active; AID 463188, 2010;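 active = average inhibition of at least 50%, with Z-scores no higher than 3 in both the phospho-tyrosine peptide and fluorescence counterscreens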
Starred values were filed as active, the others as inactive; i = inactive; / = no result shown; + = active, no number.

SMILES	Bim-Mcl-1	eIF4E 4G PPI	Hck Nef HTS	14-3-3 Bad inh	Mcl1-Noxa inh	Mcl1-Bid inh	Hck-Nef confirm
O=C(CSCc1ccccc1)N1CCN(Cc2ccc3c(c2)OCO3)CC1	-2	-2	11	-3	-4	-25	/
CCCC(=O)NC(=S)Nc1sc2c(c1C(N)=O)CCC2	-4	-3	2	-10	48	-58	/
Cc1ccc(CSC2=Nc3ccccc3C3=NC(=O)CN23)cc1	-1	5	19	-17	6	-10	/
O=C(N=Nc1c(O)[nH]c2ccc(Br)cc12)c1cc(-c2cccs2)nc2ccccc12	-2	12	163*	86*	68*	75*	i
COc1ccc(Cn2c(C3CCCCC3)nc3c(c(=O)c4ccccc4n3C)c2=O)cc1	/	-18	71*	69	-100	21	i
Cc1cc(=O)n2[nH]c(C)c(-c3ccccc3)c2n1	-5	0	-2	6	9	6	/
Cc1ccc(-c2nnc(SCC(=O)Nc3sc(C)c(C)c3C#N)n2C)cc1	-2	3	50*	46	3	13	i
